Results on 16 molecules are retold here after PubChem BioAssay (NCATS).

The nature of assay [1]: qHTS Assay for Identification of Small Molecule Antagonists for NFkB Signaling Pathway. (AID 624479; calls by dose curve;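 note: pathway stimulated with TNF alpha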; note: potency is the fitted concentration of half-maximal effect). For orientation: In qHTS, concentration-response curves come from the screen itself.
Assay [2] is described as follows: Cell Proliferation Assay against the TMD8 Cell Line (AID 651645).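 Note: cells exposed to compound for 48 h before reading.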 The settings on record: TMD8 DLBCL cell line proliferation/viability; at 46.1 µM (top of the series). The method in brief:
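Viability by CellTiter-Glo after 48 h compound exposure of 500 log-phase TMD8 cells per well (RPMI, 5% FBS). Percent activity scaled between DMSO (100%) and 9.2 uM final bortezomib (0%).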

Assay [3] in a line: Cell Proliferation Assay against the HBL1 Cell Line (AID 651646).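 Note: cells exposed to compound for 48 h before reading.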 The settings on record: HBL1 DLBCL cells; at 46.1 µM (top of the series). The method in brief: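 After a 48 h incubation of 500 HBL1 cells/well in phenol red-free RPMI plus 5% FBS, relative luciferase units from CellTiter-Glo gave percent activity against DMSO and 9.2 uM bortezomib (final) controls.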
Assay [4] can be described thus: Cell Proliferation Assay against the TMD8 Cell Line (Caspase readout at 8 hrs) (AID 651713).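 Note: 0% = DMSO and 100% = 9.2 µM bortezomib caspase signal.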 The method in brief: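 Caspase 3/7 activation in ABC DLBCL TMD8 cells is measured by luminescence after an 8 h compound exposure at 37C. Relative light units are scaled between DMSO (0%) and 9.2 uM final bortezomib (100%).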
The target of assay [5] is Tyrosine-protein kinase Yes (Homo sapiens) (UniProt P07947). Kind of assay: qHTS for small molecule inhibitors of Yes1 kinase: Primary Screen (AID 686947). Note: nearly all actives have a fitted effect of over 60% in size. Note: potency is the fitted concentration of half-maximal effect. The method in brief:
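ADP-Glo luminescence reports ADP formed by 4 nM Yes1 phosphorylating poly(E4Y) (0.3 mg/mL) with 0.1 mM ATP for 60 min at room temperature, following 20 min compound preincubation; normalised between DMSO wells with and without enzyme.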

Assay [6] can be described thus: qHTS for small molecule inhibitors of Yes1 kinase: Counter Assay (AID 686950).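 Note: no kinase present so only ADP-Glo detection of a fixed ADP amount is tested; luminescence from ADP-Glo reporting ADP in a fixed ATP and ADP mixture; 0% = DMSO wells with ATP plus ADP and -100% = ATP-only wells without ADP.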 A digest of the protocol:
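Measuring interference with ADP-Glo, the assay ran 60 min at room temperature on an ATP/ADP mix lacking enzyme. Values were normalized to ATP-plus-ADP (maximum) and ATP-only (minimum) DMSO controls.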

Assay [7] is described as follows: qHTS assay for small molecule agonists of the antioxidant response element (ARE) signaling pathway (AID 651741; active = well fitted activation curve with a large enough effect in the signal ratio; the % refers to the signal ratio; note: potency is the fitted concentration of half-maximal effect; for activation: % of control where 0% means no effect). A digest of the protocol:
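Reporter: beta-lactamase under ARE, stably in HepG2. Exposure: 16 h, 37 C, compounds delivered in DMSO by pin tool after 5 h cell preincubation. Readout: FRET substrate fluorescence after 2 h at RT.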

Assay [8] in a line: qHTS assay for small molecule activators of the p53 signaling pathway (AID 651743; active = well fitted activation curve with a large enough effect in the signal ratio, not every such curve was filed as active; the % refers to the signal ratio; note: % of control where 0% means no effect). The conditions noted are these: HCT-116 p53RE-bla, beta-lactamase FRET ratio, 16 h; stronger effect = higher value. The method in brief:
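Agonist-mode quantitative HTS in HCT-116 cells carrying a p53-response-element beta-lactamase reporter; 16 h compound treatment at 37 C, then FRET substrate loading for 2 h at room temperature and fluorescence read.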

The nature of assay [9]: qHTS assay for small molecule activators of the nuclear factor-kappa B (NF-kB) signaling pathway (AID 651749; active = well fitted activation curve with a large enough effect in the signal ratio; the % refers to the signal ratio; note: % of control where 0% means no effect). The conditions noted are these: NF-kB-bla ME-180 cells, beta-lactamase FRET ratio, 16 h; stronger effect = higher value. The method in brief: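 Human ME-180 cervical cells with an NF-kB-bla construct; compounds added via 23 nL pin transfer, DMSO as vehicle; incubation 16 hr. Reporter activity measured by FRET disruption.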

Assay [10] in a line: qHTS assay for small molecule disruptors of the mitochondrial membrane potential - 1 hr assay (AID 651754; calls by dose curve; note: % is set by controls: 0 for no effect and ±100 for the full control effect; nearly all actives have a fitted effect of over 35% in size). A digest of the protocol:
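Loss of mitochondrial potential shifts the cationic dye from red mitochondrial aggregates to green cytoplasmic monomers. Cells (HepG2) are treated with compound for 1 hr before a 30 min dye incubation at 37C.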

Assay [11] can be described thus: qHTS assay for small molecule disruptors of the mitochondrial membrane potential - 5 hr assay (AID 651755; calls by dose curve; note: % is set by controls: 0 for no effect and ±100 for the full control effect; nearly all actives have a fitted effect of over 40% in size). A digest of the protocol:
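Seed HepG2 overnight, add compound, incubate 5 hr at 37C and 5% CO2, stain 30 min with Mito-MPS, then measure monomer (490/535 nm) and aggregate (540/590 nm) fluorescence.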

The target in assay [12] is Tumor necrosis factor (Homo sapiens) (UniProt P01375). Description: qHTS assay to identify small molecules that stimulate Tumor Necrosis Factor-alpha (TNF-alpha) secretion (AID 651757; active = well fitted curve in the direction sought with a large enough effect in the signal ratio; the % refers to the signal ratio; note: 0% is about no effect). A digest of the protocol: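 Human monocytic THP-1 cells are plated, treated with compound and held at 37 C for 17 hrs. Labeled anti-TNF-alpha antibody mixture is then added; after 3 hr at room temperature, TR-FRET signal reports secreted TNF-alpha.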
Tumor necrosis factor (Homo sapiens), sequence (P01375 whole entry, looked up): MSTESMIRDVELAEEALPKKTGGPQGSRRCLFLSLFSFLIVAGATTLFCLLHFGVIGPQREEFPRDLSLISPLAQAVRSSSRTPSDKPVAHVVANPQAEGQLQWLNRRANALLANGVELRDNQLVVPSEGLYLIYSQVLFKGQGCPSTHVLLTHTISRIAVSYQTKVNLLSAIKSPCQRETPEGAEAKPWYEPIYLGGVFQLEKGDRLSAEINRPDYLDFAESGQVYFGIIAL

Assay [13] in a line: qHTS assay for environmental chemicals that activate the Aryl hydrocarbon Receptor (AhR) signaling pathway (AID 651777). Note: % of control where 0% means no effect; nearly all actives have a fitted effect of over 15% in size. The settings on record: 1A2-DRE human hepatoma cells, luciferase, 24 h; stronger effect = higher value. A digest of the protocol:
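Human hepatoma 1A2-DRE cells stably carrying a DRE/CYP1A2 promoter–luciferase reporter, 1,200 cells/well, exposed to compound 24 hr at 37 C. Luciferase read by One-Glo luminescence after 30 min at room temperature; increased signal marks AhR activation.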

For assay [14], the target named is Peroxisome proliferator-activated receptor alpha (Homo sapiens) (UniProt Q07869). Description: qHTS assay for small molecule agonists of the peroxisome proliferator-activated receptor alpha (PPARalpha) signaling pathway (AID 651778). Note: % of control where 0% means no effect. The conditions noted are these: PathHunter PPARalpha complementation, chemiluminescence, 6 h; stronger effect = higher value. The method in brief:
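Cells plated at 2,000/well and held overnight at 37 C, 5% CO2, then compound added by pin tool for 6 hr; after PathHunter detection reagent and 60 min at room temperature, chemiluminescence from enzyme complementation was read.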

The target in assay [15] is Nuclear receptor ROR-gamma (Homo sapiens) (UniProt P51449). Kind of assay: qHTS assay for small molecule antagonists of the retinoid-related orphan receptor gamma (ROR-gamma) signaling pathway (AID 651802).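 Note: CHO cells with doxycycline-induced ROR-gamma expression; % is set by controls: 0 for no effect and ±100 for the full control effect; nearly all actives have a fitted effect of over 60% in size.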 A digest of the protocol:
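Steps: cells dispensed; compound or DMSO transferred by pin tool; doxycycline added to induce the ROR response element-driven luciferase; plates held 16hr at 37C; ONE-Glo added and luminescence measured.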

The nature of assay [16]: qHTS assay for small molecule agonists of the antioxidant response element (ARE) signaling pathway measured by Nrf2-dependant transcriptional activity (AID 720636; active = well fitted curve in the direction sought with a large enough effect in the repeat runs; an effect the other way counts as inactive or inconclusive; note: % of control where 0% means no effect). The method in brief:
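ARE-luc HepG2 cells carrying an Nrf2-responsive luciferase reporter, in medium with 1% dialyzed FBS, exposed to compound for 16 hr at 37 C, 5% CO2. Luminescence read 30 min after ONE-Glo addition.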

The target of assay [17] is Arylsulfatase A (Homo sapiens) (UniProt P15289). Kind of assay: qHTS screen for enhancers of Arylsulfatase A (ASA1): LOPAC Validation Assay (AID 720538). The settings on record: ASA enzyme activity, LOPAC qHTS enhancer assay; at 57.5 µM (top of the series). The method in brief:
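Enhancer assay in patient-derived MLD fibroblasts carrying ASA-I179S: 48 h compound exposure at 37 C, then 14 h room-temperature pNCS turnover (0.5 mM final) in lysis buffer. Read by fluorescence at 525/598 nm after NaOH stop.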

A short description of assay [18]: qHTS for compounds that reverse cellular toxicity of Amyloid beta (A-beta) peptide in yeast: LOPAC Validation Assay (AID 720559).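 Note: plate controls were DMSO for no effect and equimolar ferric chloride plus clioquinol rescue for full effect.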 The method in brief: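 Rescue of A-beta toxicity was scored as yeast growth by 600 nm absorbance after 48 hr at 30 C with compound. Normalization used DMSO (negative) and equimolar ferric chloride plus clioquinol (positive).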
A short description of assay [19]: qHTS for Activators of Parkin Expression: LOPAC Validation Assay (NLuc Reporter) (AID 720572;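 note: 0% = DMSO and 100% = positive control compound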). A digest of the protocol:
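Cells harboring the Parkin-promoter coincidence reporter were treated for 24 h at seven concentrations. NLuc output was measured sequentially after the FLuc channel and scaled between DMSO and positive control values.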

Assay [20] in a line: qHTS for Activators of Parkin Expression: LOPAC Validation Assay (FLuc Reporter) (AID 720573;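 note: 0% = DMSO and 100% = positive control compounds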). The method in brief: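 FLuc signal from Parkin-promoter coincidence reporter neuronal cells, normalized to DMSO and positive control (100%). Cells (1,500/well) pre-incubated 24 h, then exposed to LOPAC compounds in 7-point dose response for 24 h at 37 C, 5% CO2.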

The structures appear in SMILES notation. Values joined by “and” are separate entries in the source; they are usually repeats but may differ in a detail not shown here. Equal values may be shown once. Inconclusive results are not listed. The source holds several records for some structures; these can differ, active in one and inactive in another. Active and inactive are the calls of the source. Unless noted, calls come from the whole dose curve; as a rule, active = well fitted curve in the direction sought with a large enough effect; inconclusive = small, poorly fitted or top-dose-only effect, or another doubt; inactive = no such curve, though single readings can be large; an effect the other way counts as inactive or inconclusive.

Tyrosine-protein kinase Yes (Homo sapiens), sequence (P07947 whole entry, looked up): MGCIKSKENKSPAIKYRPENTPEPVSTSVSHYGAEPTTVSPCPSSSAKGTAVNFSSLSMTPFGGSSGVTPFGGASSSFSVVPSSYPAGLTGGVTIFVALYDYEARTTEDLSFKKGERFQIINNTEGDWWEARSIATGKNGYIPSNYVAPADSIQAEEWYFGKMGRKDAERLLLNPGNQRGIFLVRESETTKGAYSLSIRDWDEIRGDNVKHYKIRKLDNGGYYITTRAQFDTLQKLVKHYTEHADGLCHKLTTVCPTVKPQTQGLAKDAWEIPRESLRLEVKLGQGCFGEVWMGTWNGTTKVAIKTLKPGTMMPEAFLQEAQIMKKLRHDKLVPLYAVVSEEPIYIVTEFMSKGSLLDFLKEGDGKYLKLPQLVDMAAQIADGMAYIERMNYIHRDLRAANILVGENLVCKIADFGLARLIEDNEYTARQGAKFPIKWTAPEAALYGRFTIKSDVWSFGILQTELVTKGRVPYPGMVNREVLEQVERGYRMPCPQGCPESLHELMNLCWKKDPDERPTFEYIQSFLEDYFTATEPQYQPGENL
Peroxisome proliferator-activated receptor alpha (Homo sapiens), sequence (Q07869 whole entry, looked up): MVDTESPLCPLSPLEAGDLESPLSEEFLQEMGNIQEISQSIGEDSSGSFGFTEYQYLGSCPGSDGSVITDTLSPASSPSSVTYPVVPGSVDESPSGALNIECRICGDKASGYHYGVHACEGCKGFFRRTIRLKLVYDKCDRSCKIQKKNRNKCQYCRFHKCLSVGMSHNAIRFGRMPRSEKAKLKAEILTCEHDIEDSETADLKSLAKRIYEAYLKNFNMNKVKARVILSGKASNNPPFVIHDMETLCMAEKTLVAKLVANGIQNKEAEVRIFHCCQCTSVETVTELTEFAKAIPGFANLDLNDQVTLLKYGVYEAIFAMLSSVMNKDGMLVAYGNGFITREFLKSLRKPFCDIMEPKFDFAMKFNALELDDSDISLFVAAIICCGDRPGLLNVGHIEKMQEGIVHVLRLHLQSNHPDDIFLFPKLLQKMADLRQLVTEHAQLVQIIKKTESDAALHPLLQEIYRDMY
Arylsulfatase A (Homo sapiens), sequence (P15289 whole entry, looked up): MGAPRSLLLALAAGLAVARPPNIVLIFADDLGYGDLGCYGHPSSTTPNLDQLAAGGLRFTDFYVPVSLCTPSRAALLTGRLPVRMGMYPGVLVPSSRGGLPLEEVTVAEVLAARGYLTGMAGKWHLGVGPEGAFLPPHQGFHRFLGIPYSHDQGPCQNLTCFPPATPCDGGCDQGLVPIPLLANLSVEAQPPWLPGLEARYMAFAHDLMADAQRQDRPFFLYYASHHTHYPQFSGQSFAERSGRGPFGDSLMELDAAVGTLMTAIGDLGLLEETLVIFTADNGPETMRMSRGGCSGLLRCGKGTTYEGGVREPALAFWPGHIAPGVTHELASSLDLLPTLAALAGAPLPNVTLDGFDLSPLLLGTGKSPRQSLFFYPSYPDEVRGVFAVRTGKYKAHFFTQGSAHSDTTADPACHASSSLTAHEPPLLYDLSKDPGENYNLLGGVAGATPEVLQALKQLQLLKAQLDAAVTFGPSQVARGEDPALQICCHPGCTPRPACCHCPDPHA
Nuclear receptor ROR-gamma (Homo sapiens), sequence (P51449 whole entry, looked up): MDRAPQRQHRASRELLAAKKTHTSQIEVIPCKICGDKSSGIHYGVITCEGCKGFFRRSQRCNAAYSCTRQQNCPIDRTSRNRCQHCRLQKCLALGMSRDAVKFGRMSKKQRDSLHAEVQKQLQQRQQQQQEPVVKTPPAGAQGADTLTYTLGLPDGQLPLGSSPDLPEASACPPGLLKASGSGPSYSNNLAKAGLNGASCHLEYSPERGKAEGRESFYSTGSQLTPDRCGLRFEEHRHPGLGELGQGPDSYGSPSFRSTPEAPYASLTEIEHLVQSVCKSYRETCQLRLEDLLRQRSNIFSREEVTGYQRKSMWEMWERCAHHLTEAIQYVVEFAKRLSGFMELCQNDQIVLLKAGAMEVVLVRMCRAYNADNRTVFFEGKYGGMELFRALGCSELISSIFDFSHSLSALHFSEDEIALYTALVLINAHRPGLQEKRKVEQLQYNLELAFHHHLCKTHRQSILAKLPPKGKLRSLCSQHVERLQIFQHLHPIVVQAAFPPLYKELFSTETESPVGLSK

For the molecule `CC(O)=C(C#N)C(=O)Nc1ccc(C(F)(F)F)cc1`, the Potency in [1] was 1.88 µM (active). Further, the viability (% of control) in assay [2] turned out to be 43.6%. Further, the viability, percent of control in assay [3] was 56.6%. Also, the Potency entry in assay [4] and in assay [5] was “inactive” in each case. The result in assay [6] was inactive.

Consider `NC(=O)c1ccc(N(C(N)=O)c2c(F)cccc2F)nc1-c1ccc(F)cc1F`, for which the Potency entry in assay [1], in assay [4] and in assay [5] was “inactive” in each case. The viability (% of control) in [2] turned out to be 81.2%. The viability, percent of control in assay [3] was found to be 110%. For the same molecule, in assay [6], the molecule was classed as inactive.

As for `CNC(=O)c1cc(Oc2ccc(NC(=O)Nc3ccc(Cl)c(C(F)(F)F)c3)c(F)c2)ccn1`, the Potency was 5.95 µM (active) in assay [1] and 4.87 µM (active) in [5]. Further, the viability (% of control) in assay [2] stood at 3.02%. Further, the viability, percent of control in assay [3] amounted to 4.87%. In addition, the Potency result in [4] was “inactive”. The result in assay [6] was inactive.

For `CNC(=O)c1cc(COc2nnc(Nc3ccc(Cl)cc3)c3ccoc23)ccn1`, the Potency in assay [1] was 26.6 µM (active). Further, the viability (% of control) in assay [2] was found to be 39.7%. The viability, percent of control in [3] is 6.77%. Also, the Potency entry in [5] is “inactive”. Moreover, in assay [6], the outcome was inactive.

As to `Cc1csc(-c2nnc(Nc3ccc(Oc4ncccc4-c4ccnc(N)n4)cc3)c3ccccc23)c1`, in [1], the Potency was 1.06 µM (active). Further, in [2], the viability (% of control) worked out at 4.09%. Also, the viability, percent of control in [3] stood at 63.2%. The Potency entry in [5] was “inactive”. In addition, the call in [6] was inactive.

As for `COc1c(C)cnc(Cn2cnc3c(Cl)nc(N)nc32)c1C`, the Potency in assay [1] was 0.0211 µM (active). The viability (% of control) in [2] turned out to be 13.8%. The viability, percent of control in assay [3] is 59.9%. The Potency result in assay [4] and in assay [5] was “inactive” throughout. In [6], the result was inactive.

On to `C[C@@H](O[C@H]1OCCN(Cc2n[nH]c(=O)[nH]2)[C@@H]1c1ccc(F)cc1)c1cc(C(F)(F)F)cc(C(F)(F)F)c1`, for which the Potency in assay [1] is 23.7 µM (active).

With `CC(C)C[C@@H](C(=O)N[C@H](C(=O)OC1CCCC1)c1ccccc1)[C@H](O)C(=O)NO`, the Potency result in assay [1], in assay [4] and in assay [5] was “inactive” each time. Also, the viability (% of control) in assay [2] worked out at 4.45%. Further, the viability, percent of control in assay [3] turned out to be 6.68%. For the same molecule, the molecule was called inactive in assay [6].

Consider `O=C(O)c1ccc(O)c2ncc(N3CCOCC3)cc12`, for which the Potency result in assay [1], in assay [4] and in assay [5] was “inactive” in each case. In assay [2], the viability (% of control) was 77.1%. For the same molecule, the viability, percent of control in assay [3] came to 74%. Besides, the molecule was called inactive in assay [6].

As for `OCCn1cc(-c2ccc3c(c2)CCC3=NO)c(-c2ccncc2)n1`, the Potency result in assay [1], in [4] and in assay [5] was “inactive” throughout. For the same molecule, the viability (% of control) in assay [2] came to 80.7%. The viability, percent of control in assay [3] is 133%. For the same molecule, in [6], the molecule was classed as inactive.

Regarding `COc1cccc(OC)c1-c1cc(C(=O)NC2(C(=O)O)C3CC4CC(C3)CC2C4)nn1-c1ccnc2cc(Cl)ccc12` (configuration not stated), the Potency in assay [1] is 16.8 µM (active). Besides, in [2], the viability (% of control) turned out to be 69%. Further, the viability, percent of control in assay [3] was determined as 3.08%. The Potency entry in [5] was “inactive”. Also, the call in assay [6] was inactive.

In the case of `O=C1CN2Cc3c(ccc(Cl)c3Cl)N=C2N1`, in [1], the Potency entry was “inactive”.

Take `CCC(=O)N1CCN(c2ccc(-n3c(=O)ccc4cnc5ccc(-c6cnc7ccccc7c6)cc5c43)cc2C(F)(F)F)CC1`: the Potency in assay [1] was 5.3 µM (active). Moreover, the viability (% of control) in [2] amounted to 3.32%. In addition, the viability, percent of control in assay [3] came to 4.82%. Besides, the Potency entry in assay [4] and in assay [5] was “inactive” each time. Moreover, in [6], the result was inactive.

`C[C@@H]1C[C@H]2[C@@H]3CCC4=CC(=O)C=C[C@]4(C)[C@@]3(F)[C@@H](O)C[C@]2(C)[C@@]1(O)C(=O)CO`: in [7], the Potency is 42.2 µM (active) and inactive. The activation in assay [8] is -3.68% (inactive) and -5.63% (inactive); in assay [9], -2.02% (inactive) and -1.92% (inactive); in [13], -0.0369% (inactive) and 0.315% (inactive). Moreover, the call in assay [10], in [11], in assay [12], in [15] and in [16] was inactive. Besides, the max response in [14] was -0.146% (inactive) and 1.68% (inactive).

On to `C[C@H]1O[C@@H](n2cc(F)c(=O)[nH]c2=O)[C@H](O)[C@H]1O`, for which the outcome in assay [17] is “inactive; inhibitor; fitted 8.4921 uM”. Besides, the outcome in [18], in assay [19] and in [20] was inactive.

Consider `C=CCc1cccc(C=NNC(=O)CN2CCN(Cc3ccccc3)CC2)c1O`, for which the outcome in [18], in assay [19] and in assay [20] was inactive.
